High-throughput results: PubChem BioAssay, National Center for Advancing Translational Sciences (NCATS)
KAT2A inh: inhibitors of human GCN5L2 histone acetyltransferase | Potency, µM (doses to about 58.9 µM), without a hit: at the highest dose activity change, negative = inhibition, actives largely listed as inhibitors | AID 504327 | 0.21% of 390,000 active | Q92830 | GCN5L2 HAT assay, ThioGlo1 CoA-SH fluorescence; further: potency means the concentration at half of the fitted maximal effect; on the % scale 0 is the no-effect control and ±100 the full control effect
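Enzyme at 20nM final was mixed with library compounds for 15 min at room temperature. Peptide H3(1-25) at 75uM, acetyl-CoA at 70uM and ThioGlo1 at 50uM were then added. Plates were read immediately and after 20 min (Ex340nm/Em540nm).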
PLK1 PBD inh: inhibitors of human PLK1 polo-box domain binding. Plk1 PBD binding of FITC phosphopeptide, fluorescence polarization. Potency, µM, inactives show max response, negative = inhibition, hits mostly inhibitors. P53350. 2.8% of 360,000 active; further: potency means the concentration at half of the fitted maximal effect; series mostly up to about 57 µM; on the % scale 0 is the no-effect control and ±100 the full control effect; nearly all actives have a fitted effect of over 65% in size
PI5P4Ka inh: blocks human PI5P4K alpha kinase activity. P48426. PI5P4Kalpha enzyme, ADP-Glo luminescence, 60 min; hits give low values. max response, %. 1.2% of 330,000 active; active means max response of -50% or lower; inconclusive means between -30% and -50%; inactive means -30% or higher; further: value at the top dose of about 77 µM; on the % scale 0 is the no-effect control and ±100 the full control effect
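Human PI5P4Kalpha with substrate in 0.038 M HEPES pH 7.4, 0.28 mM EGTA, 0.1% CHAPS, 5% DMSO; reaction started with 5 microM ATP (final), 60 min at room temperature. ADP formed read by ADP-Glo luminescence.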
BAZ2B block: inhibitors of human BAZ2B bromodomain; AlphaScreen BAZ2B-H3K14Ac peptide displacement; Potency, µM (titrated, usually from 114 µM), inactives show at the top dose activity change, negative = inhibition, hits mostly inhibitors; 4.4% of 360,000 active; AID 504333; further: potency means the concentration at half of the fitted maximal effect; on the % scale 0 is the no-effect control and ±100 the full control effect; nearly all actives have a fitted effect of over 60% in size
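In this displacement format the biotinylated H3(5-23) peptide acetylated at Lys14 serves as ligand at 50 nM, with BAZ2B at 50 nM in PBS pH 7.4 containing 0.01% Tween-20. Donor and acceptor beads are 10 ug/mL final.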
HP1b chromo inh: blocks HP1-beta chromodomain binding to methylated histone tails; P83916; AlphaScreen HP1-beta / biotin-H3K9me3 peptide binding; Potency, µM (highest dose often 114 µM), inactives show at the top dose activity change, negative = inhibition, hits mostly inhibitors; 0.56% of 390,000 active; further: potency means the concentration at half of the fitted maximal effect; nearly all actives have a fitted effect of over 70% in size
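HP1-beta protein (50 nM final) preincubated 30 min at room temperature with biotinylated H3(1-18)K9me3 peptide (50 nM) in PBS pH 7.4, 0.01% Tween-20, then compound added for 30 min. AlphaScreen streptavidin donor/nickel chelate acceptor beads (10 ug/mL final), 30 min dark, luminescence read.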
JMJD2A Tudor inh: JMJD2A Tudor domain (human) inhibition | O75164 | AlphaScreen JMJD2A-Tudor / H3K4me3 peptide binding | Potency, µM (top dose mostly 114 µM), for inactives: at the highest dose activity change, negative = inhibition, actives largely listed as inhibitors | 4.4% of 390,000 active | AID 504339; further: potency means the concentration at half of the fitted maximal effect; on the % scale 0 is the no-effect control and ±100 the full control effect; nearly all actives have a fitted effect of over 50% in size
Target sequence (O75164 whole entry, looked up, the tested form may be a part): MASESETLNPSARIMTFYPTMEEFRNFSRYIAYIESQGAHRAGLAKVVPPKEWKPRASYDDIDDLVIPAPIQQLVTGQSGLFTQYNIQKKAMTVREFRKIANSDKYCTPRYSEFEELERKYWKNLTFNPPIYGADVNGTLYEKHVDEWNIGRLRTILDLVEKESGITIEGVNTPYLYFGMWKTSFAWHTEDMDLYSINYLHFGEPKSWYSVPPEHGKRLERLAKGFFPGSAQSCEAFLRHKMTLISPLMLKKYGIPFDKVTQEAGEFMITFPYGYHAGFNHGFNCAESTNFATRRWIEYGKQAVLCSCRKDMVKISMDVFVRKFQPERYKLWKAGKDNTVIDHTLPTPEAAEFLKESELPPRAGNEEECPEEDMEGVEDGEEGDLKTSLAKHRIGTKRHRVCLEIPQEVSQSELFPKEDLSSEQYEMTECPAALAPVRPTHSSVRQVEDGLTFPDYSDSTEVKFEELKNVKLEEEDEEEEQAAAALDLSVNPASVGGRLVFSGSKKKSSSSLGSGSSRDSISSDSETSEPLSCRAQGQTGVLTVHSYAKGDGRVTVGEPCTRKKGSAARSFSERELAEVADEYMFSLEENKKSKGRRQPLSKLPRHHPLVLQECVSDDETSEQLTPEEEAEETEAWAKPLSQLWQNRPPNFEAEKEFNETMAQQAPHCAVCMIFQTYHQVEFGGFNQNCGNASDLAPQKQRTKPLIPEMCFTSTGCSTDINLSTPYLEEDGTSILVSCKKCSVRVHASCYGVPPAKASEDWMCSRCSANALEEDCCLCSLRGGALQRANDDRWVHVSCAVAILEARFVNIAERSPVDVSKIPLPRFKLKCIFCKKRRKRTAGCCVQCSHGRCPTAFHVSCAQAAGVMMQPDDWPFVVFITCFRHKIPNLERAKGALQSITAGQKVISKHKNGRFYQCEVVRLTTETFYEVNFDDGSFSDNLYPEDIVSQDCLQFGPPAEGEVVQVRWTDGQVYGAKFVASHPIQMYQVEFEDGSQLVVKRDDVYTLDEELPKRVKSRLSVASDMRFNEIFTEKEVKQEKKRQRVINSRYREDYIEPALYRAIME
Starred values were filed as active, the others as inactive; ? = inconclusive; . = no result given; [ ] = dose if it differs, or a comment. Most compounds without a hit are left out; they make up all but 7% or so of the library. Unless noted, the call rests on the fitted dose curve; in most records, active means well fitted curve in the direction sought with a large enough effect; inconclusive means small, poorly fitted or top-dose-only effect, or another doubt; inactive means no such curve, though single readings can be large; an effect the other way counts as inactive or inconclusive.

SMILES	KAT2A inh	PLK1 PBD inh	PI5P4Ka inh	BAZ2B block	HP1b chromo inh	JMJD2A Tudor inh
COc1ccc(-n2c(C)cc(/C=C3\C(=N)N4N=C(CC(=O)N5CCOCC5)SC4=NC3=O)c2C)cc1	?	-15%	-10	45µM*	16%	-34%
CC(C)n1cnc2c(N(C)c3ccccc3)nc(N(CCN(C)C)Cc3ccccc3)nc21	-21%	-15%	1	32µM*	?	45µM*
Oc1c(C(c2ccccn2)N2CCCCC2)cc(Cl)c2cccnc12 (stereo not drawn)	-4%	30µM*	-25	7.9µM*	?	22µM*
COc1ccccc1CNc1nc(-c2cc(C)n(C)c2C)cs1	-11%	?	-72*	40µM*	-37%	40µM*
Cn1cccc1/C=N/N1CCN(Cc2cccc3ccccc23)CC1	-9%	-7%	11	22µM*	?	32µM*
Cc1ccc(C(=O)N(Cc2ccc(N(C)C)cc2)CC2CCCO2)cc1 (stereo not drawn)	-1%	.	.	35µM*	-23%	?
CC(C)c1ccc2occ(CC(=O)Nc3ccccc3Cl)c2c1	-8%	.	.	45%	122%	139%
CCC(C)NCCOCCOc1ccccc1-c1ccccc1 (stereo not drawn)	-11%	-2%	.	50µM*	?	3.5µM*
CS(=O)(=O)N1CCCC(C(=O)Nc2ccccc2F)C1 (stereo not drawn)	0%	-9%	1	-13%	37%	-10%
COc1ccc(S(=O)(=O)N2CCN(Cc3c[nH]c4ccccc34)CC2)cc1	-2%	-7%	1	-37%	3%	-33%
Oc1c(Br)cc(Br)c(/C=N/n2c(-c3ccccc3)n[nH]c2=S)c1Br	28µM*	12µM*	-86*	50µM*	?	7.9µM*
Cc1ccc(NC(=O)CN(C)C(=O)c2ccc3[nH]c4c(c3c2)CC(C)CC4)cc1 (stereo not drawn)	-12%	0%	2	?	?	45µM*
COCCNC(=O)CSc1ncnc2sc(-c3ccccc3)cc12	-5%	?	-1	7%	33%	-9%
COc1ccc(CNCc2ccc(C)cc2)c(OC)c1	1%	-1%	0	56µM*	?	3.2µM*
COc1ccc(Cl)cc1NC(=O)Cn1cc2c(n1)CCC(C)C2 (stereo not drawn)	-4%	.	.	0%	20%	-8%
Cc1ccc(C(=O)NCC(=O)Nc2ccc(S(=O)(=O)Nc3cc(C)nc(C)n3)cc2)cc1	0%	-14%	-7	.	22%	-8%
[O-]/[N+](=C\c1ccccc1)c1ccc(Br)cc1	-5%	15µM*	-6	?	-3%	?
Clc1ccc(Cl)c(-c2nn3c(Cn4cnc5ccccc54)nnc3s2)c1	.	-11%	.	.	36%	-6%
COc1ccc(C(=O)NCc2n[nH]c(=S)n2-c2ccccc2)cc1OC	0%	-11%	.	0%	11%	6.3µM*
Cn1cc(C(=O)N/N=C/c2c(O)ccc3ccccc23)ccc1=O	1%	14%	5	?	39%	-29%
O=C(CSc1nnc(-c2ccccc2O)o1)N1CCOCC1	-4%	-6%	-7	79µM*	-20%	56µM*
CC(=O)N1CCN(c2ncnc3sc(-c4ccccc4)cc23)CC1	-11%	-5%	-5	?	36%	-7%
O=C(NCCCN1CCOCC1)c1ccc(Cl)s1	-3%	-5%	.	-3%	9%	-7%
Cc1ccc(CNC(=O)CSc2ncc3c(n2)-c2cc(Cl)ccc2N(C)S3(=O)=O)cc1	-17%	.	.	0%	17%	-5%
CCOc1ccc(N2C(=O)CC(N3CCN(c4ccccc4OC)CC3)C2=O)cc1 (stereo not drawn)	-28%	-7%	-3	-4%[0.457 µM]	44%	-15%
SMILES	KAT2A inh	PLK1 PBD inh	PI5P4Ka inh	BAZ2B block	HP1b chromo inh	JMJD2A Tudor inh
COc1ccc(S(=O)(=O)Nc2cccc3c2O[C@H](CN(C)S(=O)(=O)c2cn(C)cn2)[C@@H](C)CN([C@H](C)CO)C3=O)cc1	2%	-7%	-6	.	21%	-16%
CCC(=O)Nc1ccc(C2C(=O)c3ccccc3C2=O)cc1	16%	24µM*	-6	?	?	?
CCOc1ccccc1N1CCN(C/C=C/c2ccc(N(C)C)cc2)CC1	-10%	0%	-5	5.6µM*	25µM*	5.6µM*
O=C(c1ccco1)N1CCC2(CC1)CCN(c1cccc(-c3ccccc3)c1)CC2	-19%	.	.	.	.	.
c1ccc(CSc2nc3ncncc3[nH]2)cc1	1%	-22%	2	-4%	52%	-13%[11.4 µM]
C=CCOc1cccc(C2/C(=C(/O)c3ccccc3)C(=O)C(=O)N2CCN2CCOCC2)c1 (stereo not drawn)	?	-12%	.	?	12%	79µM*
CN(c1ccccc1)S(=O)(=O)c1cccc(NC(=O)Cn2cnc3c2c(=O)n(C)c(=O)n3C)c1	-10%	-4%	-5	9%	14%	-3%
COc1ccc(Cl)cc1NC(=O)c1cc2c(=O)n3ccccc3nc2s1	35µM*	.	.	-32%	35%	-32%
N=C1N(c2ccccc2)C(=S)C(=Nc2ccccc2)N1c1ccccc1	.	27µM*	-7	.	45µM*	25µM*
COc1cccc2c1OC1(C)CC2NC(=O)N1c1cccc(C(=O)Nc2ccc3c(c2)OCCO3)c1 (stereo not drawn)	2%	30µM*	-9	-5%	-22%	-4%[11.4 µM]
CC(C)CN1CC(C)C(=O)N(c2ccccc2)C1=O (stereo not drawn)	.	3%	-6	.	25%	0%
CN1CCN(CCCN2c3ccccc3Sc3ccc(C(F)(F)F)cc32)CC1	?	-5%	22	35µM*	?	?
CCSc1ccc(C(=O)NCC(=O)O)cc1	-3%	?	5	0%	14%	-5%
NS(=O)(=O)c1ccc(NC(=S)NC2CCCCCC2)cc1	-3%	19µM*	4	-2%	-21%	-29%
O=C(NCC(=O)N1CCN(Cc2ccccc2)CC1)c1ccc(Br)cc1	0%	0%	5	-16%	37%	-12%
CCN(CC)S(=O)(=O)c1ccc(C)c(NC(=O)CNCc2ccccc2OC)c1	-18%	4%	-2	22%	-22%	11µM*
CC(C)c1ccc(CCNC(=O)CCNS(=O)(=O)c2ccc(Br)cc2)cc1	-5%	0%	5	5%	65%	0%
CCCCCCCCN1C(=O)[C@H](CC(=O)N2CCSCC2)C[C@@]2(C(=O)OC)CC(C)(C)CC=C12	.	-1%	-3	.	.	.
O=C(O)c1ccc(CNc2ccccc2C(=O)O)cc1	-4%	-4%	-14	?	8%	56µM*
CCOC(=O)c1sc(NC(=O)CNCc2cccnc2)c(C(=O)OCC)c1C	-1%	-1%	0	-17%	23%	-24%
O=C(CSc1nnc(-c2ccccc2Br)o1)N1CCOCC1	-6%	-13%	4	6%	8%	-8%
CC1CCCC(C)N1/N=C/c1ccc(Cl)cc1 (stereo not drawn)	-2%	-1%	2	-11%	-2%	-35%
